Laboratory results as given in PubChem BioAssay (Tox21).
Records with an inconclusive call do not appear. Calls of active or inactive are those of the source. Calls come from the whole dose curve; as a rule, active = well fitted curve in the direction sought with a large enough effect in the repeat runs; inconclusive = weak or mixed curves; inactive = no such curve, though single readings can be large; an effect the other way counts as inactive or inconclusive.

Key:
[1] = qHTS RealTime-Glo MT Cell Viability Assay in HepG2 cells - 24 hour (AID 1224867); note: nearly all actives have a fitted effect of over 50% in size
Method in brief: (§1)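 HepG2 cells (600/well) were dispensed with RealTime-Glo reagents, incubated 5 h at 37 °C, then treated with compounds in DMSO for up to 40 h. Nonlytic NanoLuc luminescence reflecting viable cells was read at each stated time point.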

[2] = qHTS RealTime-Glo MT Cell Viability Assay in HEK293 cells - 32 hour (AID 1224868); note: top concentration of the series differs between compounds; nearly all actives have a fitted effect of over 50% in size
Method in brief: (§2)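 HEK293 cells seeded with NanoLuc/prosubstrate reagent, rested 5 h at 37 C, then dosed and kept at 37 C up to 40 h. Nonlytic real-time luminescence from viable cells read at 0, 8, 16, 24, 32 and 40 h.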

[3] = A CellTox Green Cytotoxicity Assay to monitor cytotoxicity in HEK293 cells - 0 hour (AID 1224869); note: nearly all actives have a fitted effect of over 50% in size
Method in brief: (§3)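 Nonlytic real-time cytotoxicity: HEK293 + CellTox Green reagent plated, 5 h preincubation, pintool compound addition (23 nL in DMSO), 37 C for 40 h, fluorescence measured at successive time points.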

[4] = qHTS RealTime-Glo MT Cell Viability Assay in HepG2 cells - 40 hour (AID 1224870); note: nearly all actives have a fitted effect of over 50% in size
Method in brief: (§4)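 HepG2 cells (600/well) mixed with RealTime-Glo MT reagent, settled 5 h at 37 C/5% CO2 before compound addition. Nonlytic NanoLuc luminescence from viable-cell prosubstrate reduction read repeatedly during 40 h treatment at 37 C.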

[5] = A CellTox Green Cytotoxicity Assay to monitor cytotoxicity in HEK293 cells - 40 hour (AID 1224871); note: nearly all actives have a fitted effect of over 45% in size
Method in brief: as §3

[6] = qHTS RealTime-Glo MT Cell Viability Assay in HEK293 cells - 16 hour (AID 1224872)
Method in brief: as §2

[7] = qHTS RealTime-Glo MT Cell Viability Assay in HepG2 cells - 8 hour (AID 1224873); note: nearly all actives have a fitted effect of over 55% in size
Method in brief: as §4

[8] = qHTS RealTime-Glo MT Cell Viability Assay in HEK293 cells - 40 hour (AID 1224874); conditions: RealTime-Glo luminescence; max response: active compounds read low; note: nearly all actives have a fitted effect of over 50% in size
Method in brief: (§5)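 Cells were seeded together with NanoLuc luciferase and a prosubstrate that viable cells reduce to a luciferase substrate. After a 5 h incubation at 37 C/5% CO2, compounds were added and luminescence was measured repeatedly during 40 h of treatment.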

[9] = A CellTox Green Cytotoxicity Assay to monitor cytotoxicity in HEK293 cells - 24 hour (AID 1224875); note: series mostly up to about 77 µM; nearly all actives have a fitted effect of over 45% in size
Method in brief: as §3

[10] = A CellTox Green Cytotoxicity Assay to monitor cytotoxicity in HepG2 cells - 16 hour (AID 1224876); note: nearly all actives have a fitted effect of over 45% in size
Method in brief: (§6)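 Read-out is fluorescence of a cyanine dye excluded from live cells that stains DNA of dead HepG2 cells, with signal proportional to cytotoxicity. Plates were read at 0, 8, 16, 24, 32 and 40 h after compound addition.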

[11] = qHTS RealTime-Glo MT Cell Viability Assay in HepG2 cells - 32 hour (AID 1224877); note: nearly all actives have a fitted effect of over 55% in size
Method in brief: as §1

[12] = A CellTox Green Cytotoxicity Assay to monitor cytotoxicity in HepG2 cells - 24 hour (AID 1224878); note: nearly all actives have a fitted effect of over 45% in size
Method in brief: as §6

[13] = A CellTox Green Cytotoxicity Assay to monitor cytotoxicity in HepG2 cells - 40 hour (AID 1224879); note: nearly all actives have a fitted effect of over 40% in size
Method in brief: as §6

[14] = qHTS RealTime-Glo MT Cell Viability Assay in HEK293 cells - 0 hour (AID 1224880)
Method in brief: as §5

[15] = A CellTox Green Cytotoxicity Assay to monitor cytotoxicity in HEK293 cells - 32 hour (AID 1224881); note: nearly all actives have a fitted effect of over 40% in size
Method in brief: as §3

[16] = A CellTox Green Cytotoxicity Assay to monitor cytotoxicity in HepG2 cells - 0 hour (AID 1224882); note: nearly all actives have a fitted effect of over 35% in size
Method in brief: as §6

[17] = A CellTox Green Cytotoxicity Assay to monitor cytotoxicity in HepG2 cells - 32 hour (AID 1224883); note: nearly all actives have a fitted effect of over 50% in size
Method in brief: as §6

[18] = A CellTox Green Cytotoxicity Assay to monitor cytotoxicity in HEK293 cells - 8 hour (AID 1224884); note: nearly all actives have a fitted effect of over 35% in size
Method in brief: as §3

[19] = qHTS RealTime-Glo MT Cell Viability Assay in HepG2 cells - 16 hour (AID 1224885); note: nearly all actives have a fitted effect of over 50% in size
Method in brief: as §1

[20] = qHTS RealTime-Glo MT Cell Viability Assay in HEK293 cells - 24 hour (AID 1224886)
Method in brief: as §2
% is set by controls: 0 for no effect and ±100 for the full control effect.

CC1CC(=O)CC(C)(C)C1 (stereo not given)
inactive: outcome [1] | Potency [2] | Potency [3] | outcome [4] | Potency [5] | Potency [6] | outcome [7] | max response [8] -1.21% | Potency [9] | Potency [10] | outcome [11] | Potency [12] | Potency [13] | Potency [14] | Potency [15] | Potency [16] | Potency [17] | Potency [18] | outcome [19] | Potency [20]

O=C1c2ccccc2C(=O)c2cc(Cl)ccc21
inactive: activity change, negative = cytotoxicity [1] -1.65% [at 6.97 µM] | activity change, negative = cytotoxic [2] -1.41% [at 6.97 µM] | cytotoxicity [3] -6.57% [at 6.97 µM] | activity change, negative = cytotoxic [4] -4.67% [at 6.97 µM] | cytotoxicity increase [5] -5.31% [at 6.97 µM] | activity change, negative = cytotoxicity [6] 4.83% [at 6.97 µM] | viability change, negative = cytotoxic [7] 0.0863% [at 6.97 µM] | max response [8] 3.12% | activity change [9] -1.14% [at 6.97 µM, active compounds read high] | cytotoxicity increase [10] -1.12% [at 6.97 µM] | activity change, negative = cytotoxic [11] -5.12% [at 6.97 µM] | cytotoxicity [12] 0.241% [at 6.97 µM] | cytotoxicity increase [13] 1.15% [at 6.97 µM] | activity change, negative = cytotoxicity [14] 3.49% [at 6.97 µM] | cytotoxicity increase [15] -1.78% [at 6.97 µM] | cytotoxicity [16] 3.98% [at 6.97 µM] | cytotoxicity increase [17] 0.512% [at 6.97 µM] | cytotoxicity increase [18] -6.44% [at 6.97 µM] | activity change, negative = cytotoxic [19] 1.7% [at 6.97 µM] | activity change, negative = cytotoxicity [20] 2.92% [at 6.97 µM]

OCC1CCC(CO)CC1 (stereo not given)
inactive: outcome [1] | Potency [2] | Potency [3] | outcome [4] | Potency [5] | Potency [6] | outcome [7] | max response [8] 6.03% | Potency [9] | Potency [10] | outcome [11] | Potency [12] | Potency [13] | Potency [14] | Potency [15] | Potency [16] | Potency [17] | Potency [18] | outcome [19] | Potency [20]

CCCCOC(=O)[C@H](C)O
inactive: outcome [1] | Potency [2] | Potency [3] | outcome [4] | Potency [5] | Potency [6] | outcome [7] | max response [8] 1.9% | Potency [9] | Potency [10] | outcome [11] | Potency [12] | Potency [13] | Potency [14] | Potency [15] | Potency [16] | Potency [17] | Potency [18] | outcome [19] | Potency [20]

O=NN(CCCl)C(=O)NC1CCCCC1
inactive: outcome [1] | Potency [2] | Potency [3] | outcome [4] | Potency [5] | Potency [6] | outcome [7] | max response [8] 1.88% | Potency [9] | Potency [10] | outcome [11] | Potency [12] | Potency [13] | Potency [14] | Potency [15] | Potency [16] | Potency [17] | Potency [18] | outcome [19] | Potency [20]
